Molecules are shown by their SMILES. The campaign covered roughly 320,000 compounds. About 8,000 (2.5%) were called active. Rule as the data show it: active = activation above about 47%; inactive = the rest. Many of the other results were omitted from the sample, so actives are more common in it than they were.

Chain of Aryl hydrocarbon receptor (Homo sapiens) (P35869 whole entry, looked up): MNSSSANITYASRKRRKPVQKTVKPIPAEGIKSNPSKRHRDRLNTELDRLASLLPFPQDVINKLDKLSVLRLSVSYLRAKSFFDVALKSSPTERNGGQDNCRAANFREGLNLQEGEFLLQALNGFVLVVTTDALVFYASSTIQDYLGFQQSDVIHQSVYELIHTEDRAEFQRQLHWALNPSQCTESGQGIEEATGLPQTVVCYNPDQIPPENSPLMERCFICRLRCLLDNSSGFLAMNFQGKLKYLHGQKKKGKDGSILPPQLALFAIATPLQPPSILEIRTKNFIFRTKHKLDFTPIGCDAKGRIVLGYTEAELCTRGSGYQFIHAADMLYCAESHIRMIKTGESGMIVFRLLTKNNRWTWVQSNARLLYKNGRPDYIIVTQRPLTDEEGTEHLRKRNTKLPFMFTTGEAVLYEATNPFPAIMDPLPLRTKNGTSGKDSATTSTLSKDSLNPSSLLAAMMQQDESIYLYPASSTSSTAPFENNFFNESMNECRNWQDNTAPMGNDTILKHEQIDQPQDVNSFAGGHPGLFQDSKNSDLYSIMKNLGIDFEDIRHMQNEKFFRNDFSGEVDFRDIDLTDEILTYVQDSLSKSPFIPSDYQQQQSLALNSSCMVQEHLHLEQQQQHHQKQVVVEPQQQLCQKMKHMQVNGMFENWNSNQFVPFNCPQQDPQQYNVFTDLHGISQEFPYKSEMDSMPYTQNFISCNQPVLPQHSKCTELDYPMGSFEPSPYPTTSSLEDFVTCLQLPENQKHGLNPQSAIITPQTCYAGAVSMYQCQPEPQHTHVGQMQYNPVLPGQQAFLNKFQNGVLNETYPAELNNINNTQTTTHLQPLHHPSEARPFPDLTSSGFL

The experiment addresses Aryl hydrocarbon receptor (Homo sapiens) (UniProt P35869). Description: AHR activators, primary screen, cell-based, luminescence, luciferase reporter, human (AID 2796).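 Also: 0% = vehicle wells and 100% = reference agonist.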 Particulars: AHR-responsive luciferase reporter cells, at 5 µM, active compounds read high. (In general: A reporter such as luciferase makes a cellular process visible.)
Turning to `Cc1cccc(NS(=O)(=O)c2ccc([N+](=O)[O-])cc2)n1`, the activation is 1.34% (inactive).
With `COc1ccc(C)cc1NC(=O)c1ccc(-c2ccc(C(C)=O)cc2)o1`, the activation was 40.5% (inactive).
As to `COc1ccccc1N=Cc1c(O)c2ccccc2oc1=O`, the activation is 4.13% (inactive).
For the molecule `COC(=O)c1[nH]c2ccc(Br)cc2c1NC(=O)Oc1ccccc1`, the activation is 48.5% (active).
In the case of `Cc1c(CN2CCC(CO)(CCOc3ccccc3)CC2)[nH]c2ccc(Cl)cc12` it was 6.78% (inactive); in that of `COc1ccc(CCNC(=O)CN2C(=O)CCSc3ccccc32)c(OC)c1`, -0.88% (inactive).
As for `CCOC(=O)N1CCC(NC(=O)CCc2cn(C)c3ccccc23)CC1`, the figure is -3.32% (inactive).
As for `FC(F)(F)c1cnc(Oc2ccccc2-c2nnc(-c3ccc(Cl)cc3)o2)c(Cl)c1`, the activation is 1.03% (inactive).
In the case of `Cc1cc(N2CCOCC2)nc(-c2ccc(Br)cc2)n1` it was 86.8% (active); in that of `COc1ccc2ccccc2c1/C=N/NC(=O)c1cc(C)[nH]n1`, 39% (inactive).
As to `CCOC(=O)C1=C(C)N=C2c3ccccc3C(=O)C2C1c1ccc(Br)cc1` (configuration not stated), the activation was 3.41% (inactive).
Turning to `Fc1ccc(-c2csc(-c3ccc(C4SCCS4)cc3)n2)cc1F`, the activation was 27.6% (inactive).
As for `C=CCC[C@@H](Cc1ccc(F)cc1)C(=O)O[C@H](CNC(=O)[C@H](CC=C)CC(=O)N(CCO)Cc1ccccc1)c1ccccc1`, the figure is -0.27% (inactive); as for `O=C(NCCCn1ccnc1)c1ccccc1F`, 12.6% (inactive); as for `O=C(CSc1cccc2cccnc12)N/N=C/c1cccnc1`, 150% (active).
Turning to `Cc1cccc(NC(=S)Nc2ccc(Cl)c(Cl)c2)c1`, the activation was 2.86% (inactive).
As for `Cc1cccc(N(C(=O)Cn2nnc(-c3ccc(C)o3)n2)C(C(=O)NC2CCCC2)c2ccncc2)c1` (configuration not stated), the figure is -1.02% (inactive); as for `Cc1ccccc1N1CCN(C2CCCN(C(=O)c3cn4c(C)cccc4n3)C2)CC1` (configuration not stated), 1.46% (inactive).
In the case of `[O-][n+]1c2c(nn1-c1ccc(Cl)c(Cl)c1)-c1nonc1CC2` it was 78.5% (active); in that of `O=C(Oc1c(-c2ccco2)oc2ccccc2c1=O)c1cccnc1`, 2.09% (inactive); in that of `CCCOc1ccc(Cl)cc1Nc1nc(NCCO)nc(N2CCCC2)n1`, 12.8% (inactive).
In the case of `CC(=O)Oc1ccc2c(=O)oc(-c3ccc([N+](=O)[O-])cc3)nc2c1` it was 14.1% (inactive); in that of `O=C(CCc1ccccc1)Nc1ncc([N+](=O)[O-])s1`, 6.21% (inactive); in that of `S=c1[nH]nc(COc2ccccc2)n1-c1ccccc1`, -2.15% (inactive).
Take `CC(C)n1ncc2c(C(=O)NCc3ccccc3CN(C)C)cc(C3CC3)nc21`: the activation is 2.81% (inactive).
As for `CNc1ccc([N+](=O)[O-])cc1C(=O)O`, the figure is -2.24% (inactive).
With `COc1cccc(N2C(=O)CN(Cc3ccccc3)C2=S)c1`, the activation was 1.66% (inactive).
Consider `O=C1N(c2ccc(Cl)cc2)C(c2ccc(Cl)cc2)N2CCCN12` (configuration not stated), for which the activation is 54.2% (active).
As for `O=C(CSc1nnc(SCc2ccc(F)cc2)s1)Nc1ccc(C(=O)O)cc1`, the figure is -0.59% (inactive).
In the case of `O=C(CCN1C(=O)c2ccccc2C1=O)NCCCn1ccnc1` it was 6.16% (inactive); in that of `CCOC(=O)C1CN(S(=O)(=O)c2ccc(OC)cc2)c2cc(Cl)ccc2O1` (configuration not stated), 1.38% (inactive).
As for `Cc1noc(C)c1C(=O)Nc1ccccn1`, the figure is 4.67% (inactive); as for `COc1ccccc1NC(=O)c1c(Br)cnn1C`, 57.9% (active); as for `O=C(NCCCn1ccnc1)c1cc2c(s1)CCCC2`, 46.3% (inactive).
As to `COc1ccc(Cl)cc1C(=O)NNC(=S)NC(=O)/C=C/c1ccco1`, the activation was 4.8% (inactive).
In the case of `CC(Nc1nc(C(F)(F)F)nc2ccccc12)c1cccs1` (configuration not stated) it was 0.19% (inactive).
In the case of `Cc1c([N+](=O)[O-])c(N)nn1C` it was 2.61% (inactive).
Regarding `COc1cccc(CNC(=O)CCN2C(=S)NC(C)(C)CC2C)c1` (configuration not stated), the activation is 3.02% (inactive).
As for `COCCN(C(=O)CCC(=O)Nc1nccs1)C(C(=O)NC(C)(C)C)c1ccc(Cl)cc1` (configuration not stated), the figure is 0.14% (inactive); as for `NC(=S)N/N=C/c1coc2cc(Cl)ccc2c1=O`, 60.2% (active); as for `COc1ccc2sc(-c3ccccc3OC)c(-c3ccc(OCCN4CCCC4)cc3)c2c1`, 1.65% (inactive).
In the case of `Fc1ccc2[nH]c3c(N4CCSCC4)ncnc3c2c1`, the activation was 58.6% (active).
As for `Cc1cccc(C(C)C)c1NC(=O)COC(=O)C1CC(=O)N(Cc2ccccc2)C1` (configuration not stated), the activation is 3.03% (inactive).
`O=C(Nc1ccnc(-c2ccncc2)n1)c1cccs1`: the activation was 55.7% (active).
As to `O=C(OCC(=O)N1CCCCC1)c1ccc(OC(F)(F)F)cc1`, the activation was 0.31% (inactive).
Consider `CS(=O)(=O)N1CCCC(C(=O)N2CCOCC2)C1` (configuration not stated), for which the activation was -4.42% (inactive).
Take `COc1ccc(N2CCN(S(=O)(=O)c3cc4c5c(c3)C(C)C(=O)N5CCC4)CC2)cc1` (configuration not stated): the activation was -1.29% (inactive).
As for `CCCCCC(=O)N1CCN(S(=O)(=O)c2ccc3c(c2)OCCCO3)CC1`, the figure is 1.73% (inactive); as for `O=C(O)CCC(=O)NCc1ccc2[nH]c3c(c2c1)CCCC3`, 1.38% (inactive).
On to `c1ccc(-c2csc(N3CCc4ccccc4C3)n2)cc1`, for which the activation was 14.7% (inactive).
As for `CCc1ccccc1NC(=O)c1ccc2snnc2c1`, the figure is 0.7% (inactive); as for `CC(=O)Nc1ccc(NC(=O)CSc2nnc(COc3ccccc3C)n2CC2CCCO2)cc1` (configuration not stated), 1.11% (inactive); as for `COc1ccc(Nc2nc(-c3ccccc3)cs2)cc1`, 91.8% (active).
As for `CC(=O)N[C@@H](C)C(=O)N1CCC(n2nccc2NC(=O)CCCc2ccccc2)CC1`, the figure is 1.83% (inactive); as for `Cn1nc(-c2ccccc2)c(-c2nc(-c3ccc(Cl)cc3)no2)c1Cl`, -1.35% (inactive).
As for `CSc1ncccc1C(=O)NC1CCCCCC1`, the figure is -0.02% (inactive); as for `COc1ccccc1-c1nnc(NC(=O)c2ccc3ncsc3c2)o1`, 48.6% (active); as for `Cc1cccc[n+]1CC(=O)c1ccccc1`, 1.77% (inactive).
Turning to `Cc1ccc2nc(-c3ccccn3)cc(C(=O)Nc3ccc4c(c3)OCO4)c2c1`, the activation is 47.8% (active).
For the molecule `CCOCC(=O)Nc1cc(OC)c(Cl)cc1OC`, the activation is 19.9% (inactive).
In the case of `C[C@H](C(=O)CC(=O)OC(C)(C)C)[C@H](O)c1ccc(C(F)(F)F)cc1` it was 1.94% (inactive); in that of `COc1ccc(NC(=O)COC(=O)c2n[nH]c3ccccc23)c(OC)c1`, 23.3% (inactive).
As for `CCOc1ccccc1NC(=O)c1cccnc1`, the figure is 93.9% (active).
On to `O=C(Nc1ccc(Br)cc1F)C1CC(=O)N(C2CCCCC2)C1` (configuration not stated), for which the activation was 0.73% (inactive).
As for `O=c1[nH]n(-c2ccc([N+](=O)[O-])cc2)c(=O)c2ccccc12`, the figure is 1.45% (inactive); as for `CN1CCN(C(=O)c2cnn(-c3ccccc3)c2NC(=O)c2ccc([N+](=O)[O-])cc2)CC1`, 4.36% (inactive); as for `CO/N=C/c1ccc(N2CCN(C(=O)c3cccc(Cl)c3)CC2)c([N+](=O)[O-])c1`, -0.18% (inactive).

(Values after PubChem BioAssay AID2796 (The Scripps Research Institute Molecular Screening Center, 2010).)
